The panel holds about 83,000 compounds, 20% with a hit somewhere; the sample as a whole holds those more often.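 Compound tested at a single concentration for 48 hours in 96-well plates; a percent growth value below 10 was scored as active.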 Calls of active or inactive are those of the source.

The subject of one test is HOP-92 NSCLC. The test can be described thus: NCI-60 one-dose screen, 48 h (100 = growth as untreated, 0 = no growth, -100 = all killed). To be noted: 10 µM unless noted.
`CC(=O)N1N=C(c2ccc(Nc3nc(Nc4ccc(F)cc4)nc(Nc4ccc(Cl)cc4)n3)cc2)CC1c1ccc(Cl)cc1` (centres undefined): the growth was 64.1% (inactive).

Turning to `COc1ccc(OC)c(/C=C/c2nnc(Nc3ccccc3)o2)c1`, the growth was 62.5% (inactive).

With `COc1cc2cc(Oc3ccc(NC(=O)Nc4ccc(Cl)c(C(F)(F)F)c4)cc3)c(C)nc2cc1OCCN1CCOCC1`, the growth was 20.5% (inactive).

`CCOC(=O)C1=C(N)Oc2c(sc3c(C)cccc23)C1c1ccc(F)cc1` (centres undefined): the growth is 91.7% (inactive).

With `NCCCNc1nc2ccccc2c2c(=O)c3cccc(F)c3sc12`, the growth was 35.8% (inactive).

As for `CCc1ccc(Oc2c(-c3ccc(OCc4ccc(Cl)cc4)cc3O)n[nH]c2C(F)(F)F)cc1`, the growth is -17.2% (active).

Take `COc1ccc2sc3c(NCCCNCCO)nc4ccccc4c3c(=O)c2c1`: the growth is 31.2% (inactive).

`COc1nc2ccccc2cc1-c1nc2c(cnn2-c2ccc(Br)cc2)c(=O)[nH]1`: the growth is 39% (inactive).

With `Cc1oc2nc[nH]c(=O)c2c1C(=O)/C=C/c1ccc(Br)cc1`, the growth is -10.7% (active).

A further test concerns NCI-H522 lung. Described as above. Particulars: 10 µM unless noted.
`COc1ccc(/C=N/Nc2cc(=O)[nH]c3ccc(Cl)cc23)cc1`: the growth is -42.7% (active).

`CCCCCCN(CCCCCC)c1ccc(/C=C2/SC(=O)NC2=O)c(C)c1`: the growth is 77.4% (inactive).

As to `CC(=O)Oc1ccccc1C(=O)N=C1[Se]CCCN1C(=O)c1ccccc1OC(C)=O`, the growth is 73.3% (inactive).

For `CC(C)OC(=O)Nc1ccc(-c2nc(-c3cccc(OCCN4CCOCC4)c3)c(-c3ccnc(Br)c3)[nH]2)cc1`, the growth was 49.9% (inactive).

Regarding `Cc1cc2nc3ccc(N=Nc4ccc(N(C)C)cc4)cc3n(-c3ccccc3)c-2cc1=N`, the growth was -73.8% (active).

As for `CCCCn1c(-c2ccc(-c3nc(-c4ccc(Cl)cc4)no3)cc2)nc(-c2ccccc2)c1-c1ccccc1`, the growth was 75.2% (inactive).

For `Oc1c(I)cc(I)cc1CNCCCN(Cc1ccccn1)Cc1ccccn1`, the growth was -56.4% (active).

`C/C(=N/NC(N)=S)c1sc(Nc2cccc(Cl)c2)nc1C`: the growth is 42.6% (inactive).

In the case of `Cc1nn(-c2ccccc2)c2c1N=c1s/c(=C\c3ccc(C(F)(F)F)cc3)c(=O)n1CN2`, the growth was 40.5% (inactive).

Take `O=C(O)CCC(=O)Nc1nnc(-c2ccccc2)s1`: the growth was 80.1% (inactive).

With `Oc1ccc(Cl)cc1Cc1cc(Cl)cc(Cl)c1O`, the growth is 38.9% (inactive).

Consider `O=c1c2cccc(Cl)c2sc2c(NCCCNCCO)nc3ccccc3c12`, for which the growth was 49.5% (inactive).

`COc1cc(C2CC(c3cccc(Br)c3)=NN2C(C)=O)cc(OC)c1OC` (centres undefined): the growth was -13.8% (active).

In the case of `COc1ccc(-c2nc(NN)c3c(C)nn(-c4ccc(F)cc4)c3n2)cc1`, the growth is 22.6% (inactive).

Consider `CCOC(=O)NCCc1ccccc1`, for which the growth was 98.1% (inactive).

For `COc1ccccc1/C=C1\Oc2cc(OCCN3CCC(Cc4ccccc4)CC3)ccc2C1=O`, the growth was 91.7% (inactive).

Take `O=C(COc1ccc(/C=C2\Cc3ccc(Cl)cc3C2=O)cc1)Nc1nc2ccccc2s1`: the growth is 96.7% (inactive).

With `CCc1cccc2c3c(sc12)C(c1ccc(F)cc1)C(C#N)=C(N)O3` (centres undefined), the growth was 26.8% (inactive).

Consider `Cc1ccc(C(=O)N/N=C/c2cccc([N+](=O)[O-])c2)cn1`, for which the growth was 84.8% (inactive).

As to `CCOC(=O)C1=C(N)Oc2c(sc3c(C)cccc23)C1c1ccc(Cl)cc1` (centres undefined), the growth is 23% (inactive).

Take `COc1ccc(-n2c(N)c(-c3nc4ccccc4[nH]3)cc(C#N)c2=O)cc1`: the growth is 74.2% (inactive).

For the compound `Cc1cc2nc3cc(C)c(N)cc3[n+](-c3ccccc3)c2cc1N`, the growth is 38.4% (inactive).

In the case of `COc1c(N2CC3CCCN(C(C)=O)C3C2)c(F)cc2c(=O)c(C(=O)N[C@H]3C(O)[C@@H](O)C(CO)O[C@H]3O)cn(C3CC3)c12` (some centres undefined), the growth is 94.9% (inactive).

Consider `COc1ccc(C2CC(c3ccc(Nc4nc(Nc5ccc(F)cc5)nc(Nc5ccc(Cl)cc5)n4)cc3)=NN2C(C)=O)cc1` (centres undefined), for which the growth was 58.1% (inactive).

In the case of `O=c1[nH][n+](-c2ccc(Br)cc2)no1`, the growth is 49.3% (inactive).

With `O=C(CSc1nccc(Nc2ccc(S(=O)(=O)Nc3nccs3)cc2)n1)c1ccc(C(F)(F)F)cc1`, the growth is 84.4% (inactive).

As to `COc1cc(C2CC(c3ccc(N(C)C)cc3)=NN2C(C)=O)cc(OC)c1OC` (centres undefined), the growth is -5.66% (active).

In the case of `COc1ccc2c(c1)c(-c1ccc(-c3cn(C)c4ccc(OC)cc34)o1)cn2C`, the growth was -19.6% (active).

Turning to `COc1ccc(CN2c3ccccc3CCc3ccccc32)cc1F`, the growth was -36% (active).

With `CC(=O)N1N=C(c2ccc(Nc3nc(Nc4ccc(F)cc4)nc(Nc4ccc(Cl)cc4)n3)cc2)CC1c1ccc(Cl)cc1` (centres undefined), the growth was 73.2% (inactive).

The record behind these values is PubChem BioAssay (NCI).
